M1 antag = blocks human M1 muscarinic receptor; 1.3% of 360,000 active; P11229; CHO-K1 hM1, Fluo-8 calcium fluorescence, ACh EC80 antagonist; inhibition, % at 3 µM;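 active = percent inhibition above its own plate's cutoff, namely the mean of that plate's compound wells plus 3 SD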;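 note: peak over basal fluorescence ratio during 140 s after agonist addition; 0% = ACh EC80 plus DMSO and 100% = DMSO alone without agonist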
Target sequence (P11229 whole entry, looked up): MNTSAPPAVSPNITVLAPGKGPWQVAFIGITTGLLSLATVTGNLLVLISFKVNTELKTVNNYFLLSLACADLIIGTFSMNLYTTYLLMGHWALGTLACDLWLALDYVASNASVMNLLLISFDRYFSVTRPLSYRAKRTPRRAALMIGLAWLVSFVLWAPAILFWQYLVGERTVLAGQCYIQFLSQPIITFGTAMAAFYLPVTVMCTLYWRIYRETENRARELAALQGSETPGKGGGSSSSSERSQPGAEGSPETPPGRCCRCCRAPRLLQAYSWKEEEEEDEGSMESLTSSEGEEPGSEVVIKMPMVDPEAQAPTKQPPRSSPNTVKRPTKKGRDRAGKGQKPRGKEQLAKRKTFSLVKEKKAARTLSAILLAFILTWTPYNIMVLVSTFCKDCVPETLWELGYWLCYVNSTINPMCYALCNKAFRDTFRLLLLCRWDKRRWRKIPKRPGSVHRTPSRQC
CHO-K1 Ca antag = M1 antagonist counterscreen hit in parental CHO-K1 cells; ATP-induced calcium, Fluo-8 fluorescence; AID 602250; 0.6% of 360,000 active; inhibition, % at 3 µM;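 active = inhibition above a per-plate cutoff, the plate's mean sample inhibition plus 3 SD, cut at about 24% in these data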;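 note: 0% = DMSO plus EC80 ATP and 100% = DMSO alone without ATP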
M1 PAM = human CHRM1 positive allosteric modulation | P11229 | CHO-K1 hM1, Fluo-8 calcium fluorescence, ACh EC20; 0% = ACh EC20, 100% = maximal ACh | activation, % at 3 µM | 0.088% of 360,000 active | AID 588819; in the data active = activation above about 19%, passing the limit was not always enough
CHO-K1 Ca ag = counter-screen for M1 agonists: effect in parental CHO-K1 cells; Fluo-8 calcium fluorescence; scaled to maximal ATP response, vehicle zero; activation, % at 3 µM; 0.48% of 360,000 active; AID 602248; in the data active = activation above about 15%;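 note: untransfected CHO-K1 host cells lacking M1 receptor as counterscreen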
M1 ag = activates human CHRM1 receptor | P11229 | CHO-K1 hM1, Fluo-8 calcium fluorescence, agonist mode; 0% DMSO, 100% acetylcholine EC100 | activation, % at 3 µM | 0.33% of 360,000 active | AID 588814;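 active = activation above the run's mean compound activation plus 3 SD, cut at about 16% in these data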;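 note: peak over basal fluorescence ratio within a 140 s kinetic read after compound addition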
M1 PAM parental = nonselective activator or artifact in parental CHO-K1 calcium assay; ATP EC20, Fluo-8 calcium fluorescence; 0% at ATP EC20, 100% at ATP max; activation, % at 3 µM; 0.02% of 360,000 active;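 active = activation above the run cutoff, the mean activation of all test compounds plus 3 SD, cut at about 40% in these data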;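 note: peak over basal fluorescence ratio in a 140 s read after ATP addition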
* marks the source's active call; other numbers are inactive results; · = no result shown. Compounds with a hit are over-represented: about 2.4% of the library has one in this group of screens.

SMILES	M1 antag	CHO-K1 Ca antag	M1 PAM	CHO-K1 Ca ag	M1 ag	M1 PAM parental
Cc1cccnc1C(NC(=O)C1CCN(Cc2ccccc2)CC1)c1ccc(F)cc1 (stereo not drawn)	-7	-12	0	0	-3	21
COc1cccc2sc3ccc(C#CC4(O)CCCCC4)cc3c(=O)c12	41*	-16	-13	5	-7	7
O=C(CCCc1nc(-c2ccc(Cl)cc2)no1)NC1CCCC1	37*	4	-11	17*	0	-5
Cc1ccc(-c2nc(SC(C)C(=O)c3c(N)n(C)c(=O)n(C)c3=O)n[nH]2)cc1 (stereo not drawn)	-3	-6	2	2	-1	-4
NS(=O)(=O)c1ccc(CNC(=S)NCc2ccc(F)cc2)cc1	1	-1	-2	1	-1	0
CCOC(=O)CNc1nc(C(C)(C)C)nc2c1nnn2Cc1ccccc1	-11	-14	12	1	-1	29
COc1ccc(Cl)cc1CC=NNC(=O)c1ccncc1	-7	-7	-1	0	-1	-24
CCOC(=O)Cc1csc(NC(=O)c2csc(C)c2)n1	-5	-1	3	8	0	8
CCN1CCCC1CNCc1ccccc1OCc1ccc(F)cc1 (stereo not drawn)	32*	-1	-20	0	-9	1
Nc1c(C(=O)C2CC2)sc2nc(-c3ccccc3)cc(C(F)(F)F)c12	-8	75*	11	109*	3	-1
O=C1C(CN2CCCC2)CCCC1CN1CCCC1 (stereo not drawn)	-6	-18	-4	0	-7	20
Cc1ccnc(NC(=O)CCCc2c[nH]c3ccccc23)c1	-22	-7	15	2	-2	11
COc1cc(OC)c(OC)cc1CNC(=O)c1cc(S(=O)(=O)N2CCOCC2)ccc1F	-7	-19	7	7	-1	-8
NC(c1ccccc1)c1csc(Nc2cc(Oc3ccccc3)ncn2)n1 (stereo not drawn)	60*	8	-30	1	-6	-9
COc1ccccc1NC(=O)c1cc2c(=O)n(C)c3ccccc3c2n1C	93*	-12	-19	3	-6	-9
CCc1noc(C)c1C(=O)N(C)CC(=O)Nc1cccc(OC)c1	-8	-14	5	1	-4	15
CC(C)(C)CC(=O)Nc1cc(S(=O)(=O)N2CCOCC2)ccc1N1CCCC1	-25	-21	5	0	-3	16
CN1CCN(S(=O)(=O)c2cccc(C(=O)N(Cc3nnc(-c4ccccc4Cl)o3)C3CC3)c2)CC1	-7	4	5	17*	-1	-3
CC1CCCC(C)N1C(=O)c1ccc(S(=O)(=O)NCc2ccco2)cc1 (stereo not drawn)	-2	-6	2	19*	0	19
COc1ccccc1C1N(c2cc(Cl)ccc2OC)C(=O)C2CCCN21 (stereo not drawn)	-7	27*	3	0	-5	-13
COc1ccccc1C(=O)N/C(=C\c1cn(S(=O)(=O)N(C)C)c2ccccc12)C(=O)N1CCN(C)CC1	-1	3	-7	5	-3	-3
CC(C)(C)C(=O)Nc1nc(-c2ccc3c(c2)OCO3)cs1	5	-1	3	15*	1	-13
OCCN1CCN(CC/C=C2/c3ccccc3CSc3ccccc32)CC1	12	-7	-13	2	-7	23
CCOC(=O)c1c(NC(=O)CN(CC)CC)sc2c1CCN(C(=O)OCC)C2	-16	-19	0	0	-2	6
Cc1ccc(/C=C2\SC(=S)N(NS(=O)(=O)c3ccc(C)cc3)C2=O)cc1	-10	6	3	3	-4	13
SMILES	M1 antag	CHO-K1 Ca antag	M1 PAM	CHO-K1 Ca ag	M1 ag	M1 PAM parental
COc1ccc(Nc2cc(NCCCO)c([N+](=O)[O-])c3nonc23)cc1	-4	-8	2	-2	-4	7
CN(C)CCNC(=O)Nc1ccc(F)cc1F	-7	-11	11	0	-1	4
CCCn1c(=O)n(C)c(=O)c2c(SCC(=O)NCC(c3ccccc3)N(C)C)nc(CC(C)C)nc21 (stereo not drawn)	-16	-1	12	8	-4	23
COc1ccccc1/C=C/CN1CCCC(CO)(Cc2cccc(Cl)c2)C1 (stereo not drawn)	56*	12	-17	3	0	-16
N#Cc1nc(-c2ccccc2Cl)oc1NCC1CCCO1 (stereo not drawn)	-5	25*	15	0	3	-11
CCNC(=O)C/C(C)=N/NC(=O)C12CC3CC(CC(C3)C1)C2	-2	24*	7	0	-1	-7
CCOC(=O)C1=CCN(S(=O)(=O)c2ccccc2C)C1c1ccccc1 (stereo not drawn)	-1	26*	7	1	-10	-7
CC(Oc1ccccc1)C(=O)N1CCc2ccccc2C1 (stereo not drawn)	-10	-15	5	1	-10	10
COCCN(Cc1ccccc1)C(=O)c1cc(-c2ccc(OC)c(OC)c2)nc2ccccc12	16	15	3	6	1	-20
Cc1ccc(CC(=O)Nc2ccccc2-c2ccccc2)cc1C	10	25*	-7	-1	-8	-14
COc1cc(CCC(=O)OCC(=O)Nc2sccc2C(N)=O)cc(OC)c1OC	37*	39*	-15	14	1	-16
Cc1c(NC(=O)c2cccc(S(=O)(=O)N(C)c3ccccc3)c2)c(=O)n(-c2ccccc2)n1C	38*	-9	-20	1	-7	-20
CCNC(=O)C1(C)CCCN1C(=O)c1ccc(-c2ccccc2)cc1 (stereo not drawn)	-16	-3	7	0	-1	-2
Cc1cc(C)n2nc(C(=O)OCC(=O)NCc3ccc(Cl)cc3)nc2n1	2	-6	0	2	-4	5
CCOC(=O)N1CCC(NC(=O)c2oc3c(F)cccc3c2C)CC1	-2	-19	5	1	-5	11
Cc1c(C(C)C)c(=O)n(-c2ccc(S(=O)(=O)NCc3ccccc3)cc2)n1C	34*	25*	-20	8	-6	-12
O=S(=O)(c1ccccc1F)N1CCN(c2nc(-c3cccnc3)nc3ccccc23)CC1	27	6	-9	6	-2	7
COc1ccc(-c2noc(CCCC(=O)NC3CCCC3)n2)cc1	10	4	-13	14	-1	-4
CC1(c2nnnn2Cc2ccccc2)CCC(=O)N1CCc1c[nH]c2ccccc12 (stereo not drawn)	·	-6	·	10	·	18
Cc1ccc(-n2c(C)nc3c(cnn3-c3ccc(F)cc3)c2=O)cc1C	29*	-3	-12	4	1	12
NS(=O)(=O)c1ccc(NC(=S)N2CCN(Cc3ccc(Cl)c(Cl)c3)CC2)cc1	6	2	3	19*	-13	19

Bioassay records from PubChem BioAssay.
